# From PubChem BioAssay (NCI)
# Where “and” joins values, the source holds several entries; their conditions need not be identical. Equal entries are not always repeated. The panel holds about 83,000 compounds, 20% with a hit somewhere; the sample as a whole holds those more often.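 Cells were grown in 96-well plates and exposed to the test compound at a single concentration for 48 hours; results are reported as percent growth, with values below 10 considered active.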 Calls of active or inactive are those of the source.
# Tested on: M14 melanoma
# Experiment: NCI-60 one-dose screen, 48 h (100 = growth as untreated, 0 = no growth, -100 = all killed)
# Conditions: 10 µM
# Protocol: Growth inhibition of the M14 human tumor cell line is measured as a screen for anti-cancer activity. Cells are grown in 96 well plates and exposed to the test compound for 48 hours. Compounds are tested at a single concentration, which is 10^-5 M for most compounds. The reported endpoint is percent growth (GI% or GIPRCNT), where numbers from 0 - 100% represent growth inhibition, and numbers from -100% - 0 represent cell death. For example, a value of 40 represents 60% growth inhibition. A value of 0 means no net growth occurred over the course of the experiment. A value of -40 indicates 40% of cells at the beginning of the experiment died by the end of the experiment. A value of -100 means all cells are dead at the end of the experiment.
# NCI-60 Human Tumor Cell Lines Screen was performed using the standard one-dose NCI protocol, which is described in more detail at https://dtp.cancer.gov/discovery_development/nci-60/default.htm.
# Compounds with GIPRCNT values below 10 were considered active. Activity score was based on GIPRCNT using the following formula: […]
# Score is 0 for GIPRCNT values of 100 or above, 50 for GIPRCNT values of 0, and 100 for GIPRCNT values of -100.
row,SMILES,growth
1,CC#C[C@]1(O)CC[C@H]2[C@@H]3CCC4=CC(=O)CCC4=C3[C@@H](c3ccc4c(c3)OCO4)C[C@@]21C,81.9% (inactive)
2,Cc1[nH]c(-c2nc3ccccc3[nH]2)c(C)c1C(=O)NC(C)C1CCCCC1 (stereo not given),83.1% (inactive)

# Same assay, conditions: 10 µM unless noted
row,SMILES,growth
1,O=[N+]([O-])c1ccccc1/C=N\Nc1ccccc1,50.1% (inactive) and 70.9% (inactive)
2,CCN1CCN(CCNc2nccc(-c3c(-c4cccc(O)c4)nc4sccn34)n2)S1(=O)=O,5.92% (active) and 8.15% (active)
3,Cn1cnc([N+](=O)[O-])c1Sc1ncnc2nc[nH]c12,30.3% (inactive) and 21.4% (inactive)
4,C#CCN(C)Cc1ccccc1,97.3% (inactive) and 96.8% (inactive)
5,Cc1ccc(-c2noc(C)n2)cc1,110% (inactive)
6,CCCCCN(CCCCC)CC(O)c1cc2c(c3ccccc13)CCCC2 (stereo not given),76.8% (inactive) and 72.4% (inactive)
7,O=C(CCc1ccc(O)cc1)N/N=C/c1cc(Br)ccc1O,39.9% (inactive)
8,COc1cc(NS(C)(=O)=O)ccc1Nc1c2ccccc2nc2c(C)cccc12,19.4% (inactive) and 11.8% (inactive)
9,O=C(Nc1cccc(Cl)c1)c1cc2ccccc2cc1O,48.4% (inactive) and 18.2% (inactive)
10,Oc1c(CN2CCCCC2)ccc2cccnc12,20.7% (inactive) and 32.6% (inactive)
11,O=[N+]([O-])c1ccc(N/N=C\c2cc(Br)ccc2O)nc1,2.25% (active) and 13.7% (inactive)
12,COc1ccc(S(=O)(=O)N2CCOCC2)cc1NC(=O)c1[nH]c(C)c2c1CCCCC2=O,109% (inactive) and 102% (inactive)
13,Cn1c(SSc2ccc(-c3cccnc3)n2C)ccc1-c1cccnc1,101% (inactive) and 98.4% (inactive)
14,CC(=O)Oc1cc(C(=O)O)cc(OC(C)=O)c1OC(C)=O,105% (inactive) and 99% (inactive)
15,O=C(/C=C/c1ccccn1)c1ccccc1O,72.5% (inactive) and 82.3% (inactive)
16,CCC(=O)C(CC)c1cccc(OC)c1 (stereo not given),101% (inactive)
17,Clc1ccc(SSc2ccc(Cl)cc2)cc1,93.6% (inactive) and 94.1% (inactive)
18,Cc1ncsc1CCO,107% (inactive) and 95.3% (inactive)

row,SMILES,growth
1,COc1ccc(-c2ncnc3c2ncn3C/C=C/CCl)cc1,70.9% (inactive) and 87% (inactive)
2,NC(=O)c1ccccc1OCC(O)CO (stereo not given),112% (inactive)
3,Clc1ccc(NC(Nc2ccc(Cl)cc2)C(Cl)(Cl)Cl)cc1,71.1% (inactive) and 82.3% (inactive)
4,CN(C)c1ccc2nc3ccc(N)cc3[n+](-c3ccccc3)c2c1,40.8% (inactive) and 15% (inactive)
5,NCCSC(C[N+](=O)[O-])c1ccccc1Cl (stereo not given),74.4% (inactive)
6,Cc1cccc(/C=C\C(=O)c2ccccc2)c1,98.5% (inactive)
7,O=[N+]([O-])c1ccc(Oc2ccccc2)cc1,98.6% (inactive) and 108% (inactive)
8,Cc1ccc(S(=O)(=O)Nc2nc3ccccc3nc2Nc2ccc3nsnc3c2)cc1,48% (inactive) and 49.6% (inactive)
9,CC(O)Cn1cnc2c1c(=O)n(C)c(=O)n2C (stereo not given),104% (inactive)
10,NS(=O)(=O)c1cc2c(cc1Cl)NC(C(Cl)Cl)NS2(=O)=O (stereo not given),97.5% (inactive) and 107% (inactive)
11,COc1cc(C(=O)c2ccc3c(c2)OCO3)cc(OC)c1OC,21% (inactive) and 19.9% (inactive)
12,CCOC(=O)c1c(C)oc(C)c(C(=O)OCC)c1=O,98.8% (inactive)
13,O=[N+]([O-])c1ccc(/C=N\NC(=S)Nc2ccc(F)cc2)cc1,113% (inactive) and 96.8% (inactive)
14,Nc1ccc(N=Nc2ccc(S(=O)(=O)O)cc2)cc1S(=O)(=O)O,93.8% (inactive) and 117% (inactive)
15,S=C1SCN(Cc2ccccc2)CN1Cc1ccccc1,82.3% (inactive)
16,Cn1c(=O)c2[nH]c(CCCCCCCCc3nc4ccccc4[nH]3)nc2n(C)c1=O,80.7% (inactive) and 80.8% (inactive)
17,CCOC(=O)Nc1nc2ccccc2[nH]1,105% (inactive) and 22.4% (inactive)
18,CCN(CC)CCCC(CNc1ccnc2cc(Cl)ccc12)c1ccc(Cl)cc1 (stereo not given),-84.7% (active) and -71.4% (active)

# Same assay, conditions: 100 µM
row,SMILES,growth
1,CC#C[C@]1(O)CC[C@H]2[C@@H]3CCC4=CC(=O)CCC4=C3[C@@H](c3ccc4c(c3)OCO4)C[C@@]21C,-53.8% (active)
2,Cc1[nH]c(-c2nc3ccccc3[nH]2)c(C)c1C(=O)NC(C)C1CCCCC1 (stereo not given),-73.2% (active)
